Screening results (PubChem BioAssay)
In the library only some 2.6% were active in any assay of this set; here they are far more common.
LGR2 antag = Drosophila LGR2 receptor signaling inhibition; HEK293 LGR2, CRE-luciferase, bursicon-stimulated, 4 h; inhibition, % at 9.99 µM; 0.35% of 380,000 active; AID 720647;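 active = drop in luminescence signal, shown as inhibition above about 50% in the replicate tests, limit read from the data, passing the limit was not always enough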;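 note: agonist challenge used bursicon conditioned medium at about half maximal strength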
EWS-Fli inh = inhibitors of EWS/Fli oncoprotein transcriptional activity | A673 NR0B1-luciferase reporter, viability-normalised | inhibition, % at 12.6 µM | 0.67% of 350,000 active;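 active = mean inhibition of at least 50% after viability correction, with every replicate also passing that limit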;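 note: firefly luciferase signal divided by Alamar Blue viability fluorescence both relative to DMSO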
TROY NFkB inh = inhibitors of TROY-dependent NF-kB signaling; 0.98% of 360,000 active; Q293 LMP1-TROYcd NF-kB luciferase reporter, 4 h; AID 1347056; inhibition, % at 10 µM;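 active = compounds whose plate-normalised and pattern-corrected inhibition of the luciferase reporter signal at the single screening dose is 50% or more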
TWEAK-Fn14 inh = TWEAK-Fn14 signaling inhibition; 2% of 360,000 active; TWEAK-stimulated Fn14 reporter cells, luciferase luminescence, 8 h; inhibition, % at 10 µM; in the data active = inhibition above about 50%
KKLEB cytotox = CF airway cell cytotoxicity counter-screen | 0.36% of 360,000 active | AID 602141 | activity change (cytotoxicity), % at 5 µM | KKLEB CF airway cells viability, ATPlite luminescence, overnight; stronger effect = lower value; cells stimulated with P. aeruginosa culture filtrate;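 active = corrected activity change at or below -50% at 5 µM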
CF NFkB inh = inhibitors of cystic fibrosis induced NF-kB | KKLEB NF-kB-GFP reporter, PAF-induced, GFP fluorescence overnight | inhibition, % at 5 µM | 0.86% of 360,000 active;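 active = at least 50% inhibition at 5 µM, scaled per plate between neutral and stimulator controls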;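 note: PAF is a Pseudomonas aeruginosa culture filtrate used as stimulus; plate controls were PAF-stimulated DMSO wells for no effect and unstimulated DMSO wells for full effect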
Active calls of the source: *; ? = inconclusive; . = no result shown.

SMILES	LGR2 antag	EWS-Fli inh	TROY NFkB inh	TWEAK-Fn14 inh	KKLEB cytotox	CF NFkB inh
COc1cccc(C(=O)Nc2cc(OC)ccc2NC(=O)c2ccco2)c1	-11	.	-26	56*	-7	-9
CC(C)NC(=O)C1CCN(C(=O)N(C)C)CC1	.	.	6	51*	0	-5
O=S(=O)(c1ccc(Cl)cc1)c1snnc1-c1ccccc1	.	.	49	88*	-3	40
Cc1ccc(S(=O)(=O)N2CCN(C(=O)c3cc(C4CC4)nn3-c3ccccc3)CC2)cc1	8	24	9	13	-10	9
O=C(O)c1cc(N/N=C/C(Cl)=C/c2ccccc2)ccc1Cl	73*	3	-80	8	2	2
CC(=O)[C@@]1(O)C(C)CC2C3C=C(C)C4=Cc5c(cnn5-c5ccccc5)C[C@]4(C)C3C(O)C[C@@]21C (stereo not given in full)	12	50	53*	-35	9	88*
O=C(C[C@@H]1C[C@@H]2c3cc(NC(=O)Nc4ccccc4)ccc3O[C@@H]2[C@H](CO)O1)NCc1cccnc1	0	-14	.	.	.	.
CCc1ccc(-n2cccc2/C=C2/C(=N)N3C(=NC2=O)SN=C3S(C)(=O)=O)cc1	16	.	59*	-6	-1	1
N#Cc1c(-c2ccccc2)nc(-c2ccccc2)nc1N1CCOCC1	.	.	.	79*	-7	13
CC(=O)c1cccc(NC(=O)c2cc(-c3cccs3)on2)c1	-60	-100	-51	-18	-3	-2
CCCCCCCCCCCCCCCC(O)C[N+](C)(C)CCO (stereo not given)	-3	6	2	-61	-62*	54*
Cc1ccccc1CS(=O)(=O)c1nnc([C@H](Cc2ccccc2)NC(=O)OC(C)(C)C)o1	22	40	2	10	-24	72*
Cc1cc(C)n(C(C)CC(=O)Nc2ccc3c(c2)OCCO3)n1 (stereo not given)	-4	10	43	61*	-9	6
CCOC(=O)c1c(NC(=O)c2ccco2)n(C2CCCCC2)c2nc3ccccc3nc12	.	.	71*	88*	-14	23
FC(F)(F)c1cc(-c2ccccc2)nc(N2CCCCCC2)n1	.	.	-12	8	11	2
Cc1cc(C)n(-c2ccc(C(=O)Nc3ccc(C)c(S(=O)(=O)N4CCOCC4)c3)cc2)n1	?	15	64*	64*	4	-11
CC[N+](CC)(CC)CCOc1ccc(/C=C/c2ccccc2)cc1	16	7	10	4	-12	53*
COCCC(=O)N1CCC(Oc2ccc(C(=O)N3CCCC(OC)C3)cc2)CC1 (stereo not given)	2	-10	-37	-11	10	-11
Oc1cccc(/C=N/Nc2cccc3cccnc23)c1	-16	-57	0	37	-31	-12
CCCNC(=O)C[C@H]1CC[C@H]2[C@@H](COC[C@@H](O)CN2C(=O)Nc2ccccc2OC)O1	31	-3	.	.	.	.
Cc1ccc(C(=O)Nc2ccccc2C(=O)O)cc1S(=O)(=O)Nc1ccc(Br)cc1	7	3	51*	6	-9	-16
CC(c1ccccc1)N1C(=O)c2cccnc2C1=O (stereo not given)	2	1	14	4	2	-16
O=C1CC(c2ccccc2)Sc2nc3ccccc3n21 (stereo not given)	-15	-16	49	34	-12	10
O=C(Nc1ccc(F)cc1)N1CCCCN2[C@H](CO)[C@@H](c3ccc(C#Cc4ccccc4)cc3)[C@@H]2C1	1	7	.	.	.	.
COc1cccc(S(=O)(=O)N[C@H]2CC[C@@H](CCn3cc(-c4ccccc4OC)nn3)O[C@@H]2CO)c1	-6	7	.	.	.	.
SMILES	LGR2 antag	EWS-Fli inh	TROY NFkB inh	TWEAK-Fn14 inh	KKLEB cytotox	CF NFkB inh
COCC(=O)N(C)C[C@H]1Oc2ncc(C#Cc3ccncc3)cc2C(=O)N([C@H](C)CO)C[C@@H]1C	2	-4	.	.	.	.
CC(=O)Nc1ccc(SCC(=O)c2cc(C)n(-c3ccccc3F)c2C)cc1	18	.	66*	87*	11	-25
C[C@@H]1CN([C@@H](C)CO)C(=O)c2ccccc2-c2ccccc2CO[C@@H]1CN(C)C(=O)Oc1ccccc1	12	18	.	.	.	.
Cc1ccc(C(=O)NC2CCCCCCC2)c(Cl)c1	80*	56*	40	75*	-4	-10
C[C@@H]1CN([C@@H](C)CO)C(=O)c2cccc(NC(=O)CCCCCC(=O)Nc3ccccc3N)c2O[C@H]1CN(C)S(C)(=O)=O	16	-8	.	.	.	.
O=C(N/N=C/c1ccccn1)c1cc(-c2ccc(Br)cc2)nc2ccccc12	11	17	-5	100*	5	-27
